Experimental data: PubChem BioAssay (NCATS)
Inconclusive results are not listed. The source made the active and inactive calls. Unless noted, calls follow the shape of the dose curve; as a rule, active = well fitted curve in the direction sought with a large enough effect; inconclusive = small, poorly fitted or top-dose-only effect, or another doubt; inactive = no such curve, though single readings can be large; an effect the other way counts as inactive or inconclusive.

Tests used:
[1] = molecular target: Cytochrome P450 3A4 (Homo sapiens) (UniProt P08684); test: qHTS Assay for Inhibitors and Substrates of Cytochrome P450 3A4 (AID 884); also: nearly all actives have a fitted effect of over 50% in size; also: potency is read from the fitted curve at half-maximal effect; as to activity change, negative = inhibition: % is scaled to controls: 0 for no effect and ±100 for the full control effect
Outline: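 Luminescent readout of luciferin produced by CYP3A4 (20 nM) dealkylation of Luciferin-PPXE, 25 uM (its KM). NADPH-driven reaction ran 60 min at RT after 10 min compound preincubation; data scaled to 57 uM ketoconazole as 100% inhibition.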

[2] = molecular target: Cytochrome P450 3A4 (Homo sapiens) (UniProt P08684); test: qHTS Assay for Activators of Cytochrome P450 3A4 (AID 885); also: nearly all actives have a fitted effect of over 65% in size
Outline: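 Using 20nM recombinant human CYP3A4 in potassium phosphate (200mM), substrate Luciferin-PPXE at 25uM, luminescent luciferin detection followed a 60-min RT NADPH reaction; data scaled to 57 uM ketoconazole.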

[3] = Confirmation and Secondary Assay for Modulators of Hemoglobin Beta Chain Splicing at IVS2 654 locus (AID 910);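 also: per-well total GFP intensity by laser scanning cytometry after 2-day treatment; % of control where 0% means no effect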
Outline: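 HeLa cells stably carrying EGFP interrupted by mutant beta-globin IVS2-654 intron (CMV-driven) were treated with compound for 2 days at 37C; corrected splicing was scored as total peak GFP intensity per well (488 nm excitation, 500-520 nm emission).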

[4] = qHTS Assay for Lipid Storage Modulators (AID 1519; calls by dose curve; as to activity change, negative = inhibition: % is scaled to controls: 0 for no effect and ±100 for the full control effect); settings: Drosophila S3 cells, BODIPY lipid droplet/cell ratio, laser cytometry, cells loaded with oleic acid; for activity change, negative = inhibition: at 57.5 µM (top of the series)
Outline: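 Cells seeded at 5,000 per well were treated with compounds over a concentration series and loaded with oleic acid (400 uM, as added). Lipid droplet fluorescence (488 nm excitation, 500-530 nm channel) was read by laser-scanning cytometry and normalized to 20 uM Triacsin C.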

[5] = molecular target: DNA dC->dU-editing enzyme APOBEC-3G (Homo sapiens) (UniProt Q9HC16); test: qHTS for inhibitors of Vif-A3G interactions: Validation (AID 588379); also: 0% is about no effect
Outline: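 Yellow fluorescence (Ex 488, Em 500-530) of Vif-coexpressing HeLa A3G-eYFP cells, scanned by Acumen cytometer, reports blocked A3G degradation. Cells plated at 700/well overnight at 37 deg C before compound addition, then a further overnight compound incubation at 37 deg C.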

[6] = Confirmation and Secondary Assay for Modulators of Hemoglobin Beta Chain Splicing at IVS2 705 locus (AID 930);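 also: HeLa cells stably expressing the EGFP-705 splicing reporter; GFP fluorescence per well restored by corrected splicing of the IVS2-705 intron in EGFP; % of control where 0% means no effect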
Outline: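 Stable HeLa line with EGFP disrupted by mutant beta-globin intron 2 (705). Overnight attachment, then 2 days of compound at 37C, 5% CO2. Signal: peak GFP intensity summed over objects 5-250 µm.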

[7] = molecular target: Ubiquitin carboxyl-terminal hydrolase 1 (Homo sapiens) (UniProt O94782); test: Inhibitors of USP1/UAF1: Pilot qHTS (AID 504865);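 also: rhodamine fluorescence freed from ubiquitin-rhodamine substrate followed over time; top concentration of the series differs between compounds; % is scaled to controls: 0 for no effect and ±100 for the full control effect; nearly all actives have a fitted effect of over 35% in size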
Outline: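 In 50mM HEPES pH 7.8 containing 0.5mM EDTA, 1mM TCEP, 0.1 mg/ml BSA and 0.01% Tween-20, 1nM USP1/UAF1 is exposed to compound for 15 min, then Ub-Rho (150nM final) is added and fluorescence is read over time.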

[8] = measured here: cell count channel max response
[9] = measured here: lipid channel max response

Chain of DNA dC->dU-editing enzyme APOBEC-3G (Homo sapiens) (Q9HC16 whole entry, looked up): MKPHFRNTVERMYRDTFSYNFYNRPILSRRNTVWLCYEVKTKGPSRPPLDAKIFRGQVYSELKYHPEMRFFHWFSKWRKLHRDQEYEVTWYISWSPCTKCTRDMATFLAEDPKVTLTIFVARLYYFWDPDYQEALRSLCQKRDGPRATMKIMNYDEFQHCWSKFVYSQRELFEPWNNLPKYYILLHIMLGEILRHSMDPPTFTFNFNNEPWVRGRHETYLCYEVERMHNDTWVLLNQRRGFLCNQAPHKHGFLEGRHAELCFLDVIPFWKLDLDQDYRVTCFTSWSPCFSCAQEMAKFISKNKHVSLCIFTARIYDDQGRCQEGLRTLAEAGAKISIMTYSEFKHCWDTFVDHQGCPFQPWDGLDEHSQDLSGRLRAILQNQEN
Chain of Cytochrome P450 3A4 (Homo sapiens) (P08684 whole entry, looked up): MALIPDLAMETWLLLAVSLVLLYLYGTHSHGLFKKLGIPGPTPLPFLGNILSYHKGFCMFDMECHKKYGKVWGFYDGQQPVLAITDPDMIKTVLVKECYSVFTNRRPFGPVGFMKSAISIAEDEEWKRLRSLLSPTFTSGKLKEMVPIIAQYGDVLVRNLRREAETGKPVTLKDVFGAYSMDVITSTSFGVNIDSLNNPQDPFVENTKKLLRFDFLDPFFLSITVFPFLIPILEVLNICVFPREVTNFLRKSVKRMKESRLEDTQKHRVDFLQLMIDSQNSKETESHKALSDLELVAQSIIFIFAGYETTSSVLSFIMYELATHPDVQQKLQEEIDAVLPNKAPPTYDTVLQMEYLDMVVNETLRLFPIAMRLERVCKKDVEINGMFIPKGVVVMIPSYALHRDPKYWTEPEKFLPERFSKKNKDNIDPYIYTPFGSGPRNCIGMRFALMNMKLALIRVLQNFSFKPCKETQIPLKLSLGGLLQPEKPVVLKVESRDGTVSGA
Chain of Ubiquitin carboxyl-terminal hydrolase 1 (Homo sapiens) (O94782 whole entry, looked up): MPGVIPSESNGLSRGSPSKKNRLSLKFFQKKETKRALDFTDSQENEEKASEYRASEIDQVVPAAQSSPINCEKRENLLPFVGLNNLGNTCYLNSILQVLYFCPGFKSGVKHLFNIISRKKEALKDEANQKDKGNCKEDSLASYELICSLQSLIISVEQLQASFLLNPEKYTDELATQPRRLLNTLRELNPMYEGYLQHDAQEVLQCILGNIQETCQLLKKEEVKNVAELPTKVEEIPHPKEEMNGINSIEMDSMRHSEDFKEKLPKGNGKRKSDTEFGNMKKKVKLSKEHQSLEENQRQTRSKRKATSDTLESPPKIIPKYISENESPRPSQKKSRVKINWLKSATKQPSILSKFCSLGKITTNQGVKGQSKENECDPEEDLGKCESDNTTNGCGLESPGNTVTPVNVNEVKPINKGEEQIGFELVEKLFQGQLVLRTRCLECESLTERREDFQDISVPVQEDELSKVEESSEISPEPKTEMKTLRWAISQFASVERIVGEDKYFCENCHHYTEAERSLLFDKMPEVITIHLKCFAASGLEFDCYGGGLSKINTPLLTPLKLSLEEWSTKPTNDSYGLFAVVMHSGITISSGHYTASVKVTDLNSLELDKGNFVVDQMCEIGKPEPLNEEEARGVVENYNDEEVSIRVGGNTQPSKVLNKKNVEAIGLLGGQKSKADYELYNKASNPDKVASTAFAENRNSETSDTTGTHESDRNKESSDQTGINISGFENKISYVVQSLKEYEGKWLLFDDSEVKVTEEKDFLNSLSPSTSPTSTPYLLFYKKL

Row | Compound | Potency [1] | Potency [2] | Potency [3] | activity change, negative = inhibition [4] | max response [4, 8] [%] | max response [4, 9] [%] | outcome [5] | Potency [6] | Potency [7]
1 | C=C1C2CC[C@@]3(C)C(c4ccoc4)OC(=O)C[C@@]13OC1CC(=O)C(C)(C)C(C(OC(C)=O)C(=O)OC)[C@@]12C (stereo partly drawn) | 1 µM (active) | inactive | inactive | 1.36% (inactive) | 4.29 | 7.56 | – | – | –
2 | CC[C@H]1C2CC3[C@@H]4N(C)c5ccccc5[C@]45C[C@@H](C2[C@H]5O)N3[C@@H]1O (stereo partly drawn) | inactive | – | – | -0.775% (inactive) | 15.3 | 14.3 | inactive | – | –
3 | OC[C@@H]1CCCN2CCCC[C@@H]12 | inactive | – | – | -9.64% (inactive) | -24.5 | -31.5 | inactive | – | –
4 | CNC1C2CN3CCC(O2)C13 (stereo not drawn) | inactive | – | – | 3.03% (inactive) | 7.52 | 11.5 | inactive | – | –
5 | CC1/C=C/C=C/CC/C=C/C=C/C=C/C=C/C(OC2OC(C)C(O)C(N)C2O)CC2O[C@](O)(CC(O)C(O)CCC(O)CC(O)CC(O)CC(=O)OC(C)C(C)C1O)CC(O)C2C(=O)O (stereo partly drawn) | – | – | – | 9.08% (inactive) | 17 | 32 | – | inactive | inactive
6 | COc1cc2c(cc1OC)[C@]13CCN4CC5=CCOC6CC(=O)N2[C@@H]1[C@@H]6C5C[C@@H]43 (stereo partly drawn) | inactive | – | – | -2% (inactive) | -11.3 | -11.3 | inactive | – | –
7 | CN1CCc2cc3c(cc2C1O)OCO3 (stereo not drawn) | – | – | inactive | 7.6% (inactive) | 9.52 | 18.6 | – | inactive | inactive
8 | COc1cc2c(cc1OC)[C@@H]1C(=O)c3ccc(O)c(CC=C(C)C)c3OC1CO2 (stereo partly drawn) | inactive | – | inactive | 7.74% (inactive) | 14.6 | 25.6 | – | inactive | –
9 | CCC12CCCN3CCC4(c5ccc(OC)c(O)c5N(C(C)=O)C4CC1)C32 (stereo not drawn) | 15.8 µM (active) | inactive | – | -0.564% (inactive) | 14.6 | 12.8 | inactive | – | –
10 | CC1O[C@@H](OC2CC(O)[C@@]3(CO)C4C(O)C[C@@]5(C)C(C6=CC(=O)OC6)CC[C@]5(O)C4CC[C@]3(O)C2)C(O)C(O)C1O (stereo partly drawn) | inactive | – | inactive | 3.6% (inactive) | 6.17 | 13.6 | – | – | –
11 | S=C=NCc1ccccc1 | 25.1 µM (active) | inactive | inactive | 4.36% (inactive) | -6.33 | 0.435 | – | inactive | –
12 | CC1=C2C3OC(=O)[C@H](C)[C@H]3CC[C@@]2(C)C=CC1=O (stereo partly drawn) | – | inactive | – | 2.8% (inactive) | 25.6 | 29.5 | inactive | – | –
13 | CC1CC[C@@]2(NC1)O[C@@H]1C[C@H]3C4CC=C5C[C@@H](O)CC[C@]5(C)C4CC[C@]3(C)[C@H]1[C@@H]2C (stereo partly drawn) | inactive | – | – | 7.46% (inactive) | -0.557 | 6.71 | inactive | – | –
14 | CC1(C)C(O)CC(O)[C@]2(C)C1CC(=O)[C@]1(C)C2CC[C@@]2(C)C(c3ccoc3)OC(=O)C3OC321 (stereo partly drawn) | 6.31 µM (active) | inactive | inactive | -5.65% (inactive) | 17 | 11.8 | – | inactive | –
15 | C[C@H]1C(=O)O[C@H]2CCN3CC=C(COC(=O)[C@](C)(O)[C@@]1(C)O)C23 (stereo partly drawn) | inactive | – | – | -4.35% (inactive) | 5.67 | 3.38 | inactive | – | –
16 | CCC(N)C(O)c1ccc(O)c(O)c1 (stereo not drawn) | – | – | – | 5.92% (inactive) | 7.01 | 16.7 | – | inactive | inactive
